Laboratory results taken from PubChem BioAssay (NCATS).
Inconclusive results are not listed. Activity calls are given as the source filed them. Calls follow the shape of the dose curve; as a rule, active = well fitted inhibition curve with a large enough effect; inconclusive = small, poorly fitted or top-dose-only effect; inactive = flat fitted curve, though single readings scatter.

These molecules were tested on CRL-7250 (assay: qHTS assay to identify novel small-molecules to repurpose for Merkel cell carcinoma treatment (AID 1296009; also: nearly all actives have a fitted effect of over 60% in size)). Settings: MCC and control cell lines, CellTiter-Glo viability, 72 h; at 44.8 µM (top of the series) unless noted.
How it was run: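 CellTiter-Glo luminescence after 72 hr compound exposure at 37 degree celsius gave cell viability. Libraries NPC and MIPE were run as 8- and 11-point dose responses; RLUs normalized to DMSO (negative) and no-cell (cytotoxicity) controls.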

Row | SMILES | outcome
1 | O=C(O)COC(=O)Cc1ccccc1Nc1c(Cl)cccc1Cl | inactive
2 | O=C(O)c1cccc(-c2noc(-c3ccccc3F)n2)c1 | inactive
3 | CCCCNc1cc(C(=O)O)cc(S(N)(=O)=O)c1Oc1ccccc1 | inactive
4 | COc1ccc2c(c1)c(CC(=O)O)c(C)n2C(=O)c1ccc(Cl)cc1 | inactive
5 | CCC(C)(C)c1ccc(CC(C)CN2C[C@@H](C)O[C@@H](C)C2)cc1 (stereo partly drawn) | inactive
6 | O[C@@H](COc1cccc2ncccc12)CN1CCN(C2c3ccccc3[C@@H]3[C@H](c4ccccc42)C3(F)F)CC1 (stereo partly drawn) | inactive
7 | CC(C(O)c1ccc(O)cc1)N1CCC(Cc2ccccc2)CC1 (stereo not drawn) | inactive [at 17.4 µM]
8 | COc1ccc2[nH]c(S(=O)Cc3ncc(C)c(OC)c3C)nc2n1 (stereo not drawn) | inactive
9 | Nc1c2c(nc3ccccc13)CCCC2 | inactive
10 | Cc1nc2sccn2c(=O)c1CCN1CCC(=C(c2ccc(F)cc2)c2ccc(F)cc2)CC1 | inactive
11 | Cc1[nH]c(C)c(Cl)c(=O)c1Cl | inactive [at 17.4 µM]
12 | COc1cc([C@H]2Oc3cc([C@H]4Oc5cc(O)cc(O)c5C(=O)[C@@H]4O)ccc3O[C@@H]2CO)ccc1O | inactive
13 | CSc1ccc(/C=C2/C(C)=C(CC(=O)O)c3cc(F)ccc32)cc1 | inactive
14 | CC(C)(C)C(=O)C(Oc1ccc(Cl)cc1)n1ccnc1 (stereo not drawn) | inactive
15 | Nc1ccc(N=Nc2ccccc2)c(N)n1 | inactive
16 | N#Cc1cc(NC(=O)C(=O)O)c(Cl)c(NC(=O)C(=O)O)c1 | inactive
17 | Fc1ccc(C(c2ccc(F)cc2)N2CCNCC2)cc1 | inactive
18 | O=C(O)c1cn(C2CC2)c2cc(Cl)c(F)cc2c1=O | inactive
